Rows were chosen to be rich in hits. Some 3.1% of all compounds tested hit in one or more screens of this group.
UHRF1 MBD2 ctr: blocks human UHRF1 binding to methylated DNA. Q96T88. UHRF1 binding to methylated oligo, TR-FRET. inhibition, % at 4.4 µM. 0.75% of 370,000 active. AID 687016; in the data active = inhibition above about 21%;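 note: UHRF1 SRA domain binding a hemimethylated CpG hairpin DNA probe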
KLK7 zymogen act: proKLK7 (human) activation, primary screen; P49862; purified proKLK7, EDANS-DABCYL substrate fluorescence; 100% is mature enzyme control, 0% vehicle; activation, % at 7 µM; 0.9% of 370,000 active; AID 652039;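 active = activation above the mean of all tested compounds plus 3 SD, computed per campaign excluding outliers beyond control limits, cut at about 13% in these data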
MBD2 DNA inh: MBD2-methylated oligo binding inhibition; inhibition, % at 4.4 µM; TR-FRET, MBD2 binding to methylated oligonucleotide; 0.31% of 370,000 active; Q9UBB5; in the data active = inhibition above about 13%
Neddylation inh: blocks human cullin neddylation | TR-FRET cullin neddylation, biochemical | 0.58% of 360,000 active | calls only at 25 µM; in the data active = inhibition above about 36%
Rin1-Abl PPI inh: inhibitors of human Rin1-Abl protein interaction | P00519+Q13671 | 0.4% of 360,000 active | inhibition, % at 7.35 µM | TR-FRET Rin1/Abl binding, biochemical; in the data active = inhibition above about 5%, passing the limit was not always enough
LEDGF integ inh: blocks HIV-1 LEDGF/p75-dependent DNA integration; inhibition, % at 3.7 µM; AID 743269; 0.64% of 370,000 active; TR-FRET IN-LEDGF/p75 DNA integration, Eu/Cy5;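 active = inhibition above the screen-wide mean plus 3 SD, cut at about 13% in these data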;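 note: signal is the Cy5 over europium emission ratio at 671 and 618 nm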
Rin1 Abl conf: confirmation of inhibitors of human Rin1-Abl interaction. shares compounds with Rin1-Abl PPI inh. TR-FRET Rin1-Abl binding, purified proteins. inhibition, % at 7.35 µM. 49% of 1,300 active
GFP quench-1: quenches GFP fluorescence, counter-screen for Rin1-Abl inhibitors | shares compounds with Rin1-Abl PPI inh | inhibitors/quenchers counterscreen | inhibition, % at 6.75 µM | 8.5% of 1,300 active;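 note: ABL1-eGFP fusion protein alone without its partner RIN1-SBP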
GFP quench DR: GFP fluorescence interference dose response; shares compounds with Rin1-Abl PPI inh; GFP fluorescence interference/quenching counterscreen; IC50, µM; 230 tested, under 10 active; AID 602182; call rule not given here;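 note: ABL1-eGFP fusion protein alone without its RIN1 binding partner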
GFP quench-2: GFP quenching artifact for Rin1-Abl inhibitor hits. IC50, µM. GFP fluorescence quenching counterscreen, biochemical. shares compounds with Rin1-Abl PPI inh. AID 602397. 25 tested, under 10 active; call rule not given here
Numbers stand for hits; – = inactive; · = no result given. Cut-off read from the data, not from the text of the source, unless noted: active = inhibition above about 6.5%; inactive = the rest.

SMILES	UHRF1 MBD2 ctr	KLK7 zymogen act	MBD2 DNA inh	Neddylation inh	Rin1-Abl PPI inh	LEDGF integ inh	Rin1 Abl conf	GFP quench-1	others
CCC(=O)c1ccc(OCC(=O)OCC(=O)Nc2sccc2C(N)=O)cc1	–	–	–	–	–	–	·	·
C=C1[C@H](C)CN(S(=O)C(C)(C)C)[C@H]1CCO (stereo partly drawn)	–	–	–	·	·	–	·	·
CCOC(=O)c1c(C)oc2c1c(CN1CCN(CCO)CC1)c(O)c1ccccc12	–	–	–	–	–	–	·	·
CC1=C(C(=O)OC(C)C)C2(O)C(=O)c3ccccc3C2(O)N1 (stereo not drawn)	–	–	–	–	13	–	–	–
CC1CC(C)CN(CC(=O)Nc2ccc3c(c2)OCCO3)C1 (stereo not drawn)	–	–	–	–	6.3	–	–	–
CCCCN(C)C(=O)c1ccc2c(c1)S(=O)(=O)c1ccccc1C2=O	–	–	–	–	10	–	–	–
O=C(c1ccco1)N1CCc2[nH]nc(-c3ccc(Cl)cc3)c2C1	–	–	–	–	16	–	–	–
COC(=O)[C@]12C[C@H](CC(=O)NCc3cccs3)C(=O)N(Cc3ccc(Cl)cc3Cl)C1=C[C@H](C1CCCC1)O[C@@H]2C	–	–	–	·	·	–	·	·
CCN(CC)C(=O)c1cccc(-c2csc(C(O)c3ccccc3)n2)c1 (stereo not drawn)	22	–	–	–	–	–	·	·
COc1ccc(S(=O)(=O)NC(C)C(=O)NCc2cccnc2)cc1OC (stereo not drawn)	–	–	–	–	8.4	–	–	–
CCC(C)N1C(=O)CCC1C(=O)N1CCN(c2ccccc2F)CC1 (stereo not drawn)	–	–	–	–	5.3	–	–	–
CC(C)Cn1cnc2c(c1=N)C(c1ccccc1)C1=C(CC(C)(C)CC1=O)O2 (stereo not drawn)	–	–	–	–	7.0	–	–	–
COc1cccc(N=C2SC(C(=O)Nc3ccc(F)cc3)CC(=O)N2C)c1 (stereo not drawn)	–	–	–	–	10	–	–	–
CCN(c1ccccc1)S(=O)(=O)c1ccc(C(=O)NCC(=O)Nc2ccc(F)c(F)c2F)cc1	–	–	–	–	–	–	·	·
CCN(CC)c1ccc(C(=C2C=CC(=[N+](CC)CC)C=C2)c2ccc(N(CC)CC)cc2)cc1	–	–	–	–	19	–	17	52
CCCCOC(=O)C1=C(C)NC2(O)c3ccccc3C(=O)C12O (stereo not drawn)	–	–	–	–	7.8	–	–	–
O=C(C1CCCCC1)N1C[C@@H](O)[C@H](n2cc(-c3ccc(F)cc3)nn2)C[C@@H]1c1ccccc1	–	–	–	–	–	–	·	·
COc1ccc(NC(=O)C(C)N2c3cccc4cccc(c34)S2(=O)=O)cc1 (stereo not drawn)	–	–	–	–	–	–	·	·
Cc1ccc(-n2ncc3c2CCCC3NC(=O)CSc2ccccn2)cc1C (stereo not drawn)	–	–	–	–	–	–	·	·
COc1cc(O)c(C(CC(=O)N2CCCC(C)C2)c2ccccc2)c(OC)c1 (stereo not drawn)	–	·	–	·	·	–	·	·
COC[C@H]1O[C@]2(c3ccccc3)CO[C@H]1[C@@H](/C=C/c1ccccc1)C2	–	–	–	·	·	–	·	·
CCOC(=O)c1ccc(NC(=O)COc2ccccc2CNC2CCCC2)cc1	–	–	–	–	31	–	34	–	GFP quench DR=–
CC(NC(=O)c1ccco1)c1nc(-c2ccc(Cl)cc2)no1 (stereo not drawn)	–	–	–	–	–	–	·	·
Cc1ccc(S(=O)(=O)N(C)C[C@@H]2Oc3ncc(Br)cc3C(=O)N([C@H](C)CO)C[C@H]2C)cc1	–	–	–	–	–	–	·	·
CC(=O)c1ccc(NC(=O)Nc2ccc(S(=O)(=O)N3CCCC3)cc2)cc1	–	–	–	–	15	–	11	–
SMILES	UHRF1 MBD2 ctr	KLK7 zymogen act	MBD2 DNA inh	Neddylation inh	Rin1-Abl PPI inh	LEDGF integ inh	Rin1 Abl conf	GFP quench-1	others
Cc1ccc(-c2nnc(N3CCN(C(=O)c4ccco4)CC3)c3ccccc23)cc1	–	–	–	–	13	–	7.9	–
CCN1C(=O)c2cccc3c(S(=O)(=O)Nc4ccncc4)ccc1c23	·	·	·	·	–	·	·	·
COC(=O)c1ccc(COC(=O)C2CCN(S(=O)(=O)c3ccc(C)c(C)c3)CC2)o1	–	–	–	–	16	–	31	–	GFP quench DR=–
O=C(CCC1CCCC1)NCc1cccs1	–	–	–	–	–	–	·	·
CC(=O)Nc1ccc(NC(=O)C2CCN(C(=O)c3cccs3)CC2)cc1	–	–	–	–	47	–	71	–	GFP quench DR=–;GFP quench-2=–
COc1ccc(/C=N\NC(=O)c2cc(O)c(O)c(O)c2)cc1COc1ccc(C(=O)OCC(C)C)cc1	–	–	–	–	15	–	11	–
Cc1ccc(S(=O)(=O)NCc2ccc(C(=O)NC3CCC(O)CC3)cc2)cc1C (stereo not drawn)	–	–	–	–	–	–	·	·
COc1cc(-c2cc(=O)c3ccccc3o2)ccc1O	–	–	–	–	–	–	·	·
COc1ccc(-c2nc3c4ccccc4ccn3c2CC2CCCCC2)cc1OC	23	–	–	–	–	–	·	·
Cc1c(S(=O)(=O)N2CCN(C(=O)c3ccco3)CC2)c(=O)n(C)c(=O)n1C	–	–	–	–	8.2	–	–	–
CCN(CC)C(=O)C(=O)N/N=C/c1ccc(F)cc1	–	–	–	–	–	–	·	·
CCn1c(COc2ccccc2)nnc1SCC(=O)Nc1ccc(S(=O)(=O)Nc2cc(C)nc(C)n2)cc1	–	–	–	·	·	–	·	·
COC(=O)[C@]12CCCCC=C1N(Cc1ccccc1)C(=O)[C@H](CC(=O)N1CCCCC1)C2	–	–	–	–	·	–	·	·
CCN(CC)C(=O)c1cccc(-c2csc(C(O)c3ccc(F)cc3)n2)c1 (stereo not drawn)	–	–	–	–	–	–	·	·
COc1ccc(-n2c(Cn3c(=O)sc4ccccc43)nnc2SCC(=O)N2CCOCC2)cc1	–	–	–	–	6.5	–	–	–
COCCNC(=O)c1cc2c3ccccc3n(C)c2s1	–	–	–	–	31	–	22	–	GFP quench DR=–
Cc1cccc2cc3ccccc3nc12	–	–	–	–	–	–	·	·

High-throughput results deposited in PubChem by several laboratories.
